According to PubChem BioAssay AID1159580 (chemical genetic matrix, 2015):
The campaign covered roughly 5,500 compounds. About 2,000 (36%) were called active. Another 18% or so got no clear call; they are omitted. Cut-off read from the data, not from the text of the source: active = normalized growth mostly below about 0.91 (no sharp cut-off); inconclusive = no clear call, values can overlap the other calls; inactive = mostly above about 0.92. The list shows a part of the results.

Test: chemical genetic growth profiling, strain panel (AID 1159580);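 note: tested at 20 µM; growth read once vehicle control cultures reached saturation at 30 °C; 1 = growth at the plate median or of vehicle wells; lower values mean less growth of the strain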
Settings: S. cerevisiae deletion strains, growth OD

Measured: normalized growth

CC(C)(CO)Cc1cc(C(C)(C)C)c(O)c(C(C)(C)C)c1
inactive: locus YAL013W, strain DEP1, stronger effect = lower value 0.972 | locus YAL040C, strain CLN3, stronger effect = lower value 0.927 | locus YCL061C, strain MRC1 (second series), stronger effect = lower value 0.975 | locus YDR363W, strain ESC2, stronger effect = lower value 1.02 | locus YER002W, strain NOP16, stronger effect = lower value 0.968 | locus YGR078C, strain PAC10, stronger effect = lower value 0.978 | locus YGR229C, strain SMI1, stronger effect = lower value 0.898 | locus YNL175C, strain NOP13, stronger effect = lower value 0.954 | locus YNL197C, strain WHI3, stronger effect = lower value 0.959 | locus YNL224C, strain SQS1, stronger effect = lower value 0.962 | locus YNL322C, strain KRE1, stronger effect = lower value 0.975 | locus YOR083W, strain WHI5 (second series), stronger effect = lower value 0.951
